In general, AC50 refers to the concentration at which the activity in the assay is half-maximal. Usually IC50 stands for the concentration needed to halve the response being measured. Broadly, the viability is a read-out of living cells in per cent, often relative to untreated cells.

Here are results for 11 compounds from PubChem BioAssay.

The structures appear in SMILES notation. Records with an inconclusive call do not appear. Active and inactive are the calls of the source.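 Rule for the calls, unless noted: active = normalized viability below 100% at a tested concentration; inactive = the rest.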

Assay [1] is described as follows: growth inhibition of DIPG glioma cells, dose response, cell-based, SU-DIPG-XVII, MIPE5.0, CellTiter-Glo, qHTS (AID 1347060; cut-off not given, nearly all actives have AC50 up to about 26 µM;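 for AC50: cells exposed to compound for 48 hours before viability readout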). The note with it: SU-DIPG-XVII viability, CellTiter-Glo ATP luminescence. (In ATP-based viability assays light output follows the ATP content of the culture.)
Assay [2] is described as follows: growth inhibition of DIPG glioma cells, dose response, cell-based, SU-DIPG-XIII, MIPE4.0, CellTiter-Glo, qHTS (AID 1347061; cut-off not given, nearly all actives have AC50 up to about 37 µM;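 note: cells exposed to compound for 48 hours before readout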). The note with it: SU-DIPG-XIII viability, CellTiter-Glo ATP luminescence.
The nature of assay [3]: growth inhibition of DIPG glioma cells, dose response, cell-based, JHH-DIPG-1, MIPE4.0, CellTiter-Glo, qHTS (AID 1347062; cut-off not given, nearly all actives have AC50 up to about 27 µM;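 for AC50: cells exposed to compound for two days before readout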). The note with it: JHH-DIPG-1 viability, CellTiter-Glo ATP luminescence.
The nature of assay [4]: SU-DIPG-VI glioma cell viability, MIPE4.0 library, CellTiter-Glo luminescence, qHTS (AID 1347066; cut-off not given, nearly all actives have AC50 up to about 30 µM;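 note: cells exposed to compound for 48 hours before readout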). The note with it: CellTiter-Glo ATP luminescence.
Assay [5] can be described thus: JHH-DIPG-1 glioma cell viability, MIPE5.0 library, CellTiter-Glo luminescence, qHTS (AID 1347067; cut-off not given, nearly all actives have AC50 up to about 26 µM;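 note: cells exposed to compound for 48 hours before readout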). The settings on record: JHH-DIPG-1 glioma viability, CellTiter-Glo ATP luminescence.
Assay [6] is described as follows: growth inhibition of DIPG glioma cells, dose response, cell-based, SU-DIPG-IV, MIPE4.0, CellTiter-Glo, qHTS (AID 1347063; cut-off not given, nearly all actives have AC50 up to about 30 µM;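 note: compound exposure lasted 48 hours before the viability readout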). The settings on record: SU-DIPG-IV viability, CellTiter-Glo ATP luminescence.
A short description of assay [7]: growth inhibition of DIPG glioma cells, dose response, cell-based, SU-DIPG-XIII, MIPE5.0, CellTiter-Glo, qHTS (AID 1347064; cut-off not given, nearly all actives have AC50 up to about 23 µM;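 for AC50: cells exposed to compound for 48 hours before the viability read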). The note with it: SU-DIPG-XIII viability, CellTiter-Glo ATP luminescence.
Assay [8] can be described thus: viability loss in pontine glioma line – cell-based, SU-DIPG-XXV, MIPE5.0, CellTiter-Glo, qHTS, dose response (AID 1347065; cut-off not given, nearly all actives have AC50 up to about 26 µM;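 note: cells exposed to compound for 48 hours before ATP readout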). The note with it: CellTiter-Glo ATP luminescence.
The nature of assay [9]: SU-DIPG-XXV glioma cell viability, MIPE5.0 library, qHTS (AID 1347068; cut-off not given, nearly all actives have IC50 up to about 30 µM;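 for IC50: cells exposed to compound for 48 hours before viability readout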). (In general: In qHTS, concentration-response curves come from the screen itself.)
The nature of assay [10]: sensitizers of A549 cells to miR-34 induction, primary screen, imaging, A549 dox-inducible miR-34, nuclei and caspase counts (AID 1347080;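 active = compounds whose cell count with miR-34 switched on is under 0.7 times the count with it off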). The note with it: A549 miR-34 inducible, Hoechst nuclei count, 48 h.
A short description of assay [11]: survival rescue of mitochondrial mutant cells in low glucose, primary screen, MELAS cybrids, Rieske KO mouse fibroblasts, CellTiter-Glo (AID 1508586;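 active = mean z-score across replicates of 1.96 or higher in either the MELAS or the Rieske mutant cell line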;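 note: z relative to plate mean and SD of compound and empty wells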).
The nature of assay [12]: modifiers of HSF1 nuclear foci, imaging, Selleck Cancer Library (AID 1347162; in the data active = plate-normalised HSF1 focus index below about 0.46). The settings on record: human cells, at 10 µM; SSMD: measured here: HSF1 foci SSMD mean; cell count: measured here: cell number; plate-normalised HSF1 focus index: stronger effect = lower value.
Assay [13] in a line: ovarian cancer cell viability with rucaparib, profiling panel, oncology-focused library, rucaparib conditional (AID 1508598). The settings on record: patient-derived ovarian cancer cells, CellTiter-Glo viability, 144 h, stronger effect = lower value.
The mark [14] stands for this setting: stronger effect = lower value, cell number ratio, induced over uninduced.
Where [15] appears, read: measured here: relative caspase fold change +Dox/-Dox.
Where [16] appears, read: measured here: total cells with miR-34 induction, stronger effect = lower value.
[17] abbreviates: measured here: total cells without miR-34 induction.
Where [18] appears, read: MELAS cybrid survival, CellTiter-Glo 48 h, stronger effect = higher value.
The mark [19] stands for this setting: Rieske KO mouse fibroblast survival, CellTiter-Glo 72 h.

For `CN(C)c1ccc(C2Nc3ccc4ccccc4c3C3=C2C(=O)CC(C)(C)C3)cc1Br` (stereo not given), the compound was called inactive in assay [1], in [2], in [3], in assay [4] and in assay [5].
`NC1(C(=O)N[C@@H](CCO)c2ccc(Cl)cc2)CCN(c2ncnc3[nH]ccc23)CC1`: the AC50 in assay [1] was 14.8 µM (active); in [2] it was 14.8 µM (active); in [6] it was 0.662 µM (active); in assay [7] it was 1.48 µM (active); in assay [8], 2.09 µM (active). For the same compound, the IC50 in assay [9] is 3.72 µM (active).
Regarding `C[C@]12CCC3=C4CCC(=O)C=C4CC[C@H]3[C@@H]1CC[C@@]2(O)CC#N`, the compound was called inactive in [1], in [2], in assay [3], in [8], in assay [4] and in assay [5].
Take `C[C@](Cc1c[nH]c2ccccc12)(NC(=O)OC1C2CC3CC(C2)CC1C3)C(=O)NC[C@H](NC(=O)CCC(=O)O)c1ccccc1` (stereo not given in full): the compound was called inactive in assay [1], in assay [2], in [6], in assay [7], in assay [8] and in [4]. Moreover, the result in assay [5] and in [9] was inactive.
For the compound `Cc1cc([C@@H](C)Nc2ccccc2C(=O)O)c2nc(N3CCOCC3)cc(=O)n2c1`, the AC50 in assay [1] was 16.6 µM (active); in [2], 42.9 µM (active); in [6] it was 12.1 µM (active); in [7] it was 14.8 µM (active); in [8], 14.8 µM (active); in [4], 38.2 µM (active).
For the compound `CC1CCC(C(=O)N(c2cc(C#CC(C)(C)C)sc2C(=O)O)C2CCC(O)CC2)CC1` (stereo not given), the AC50 was 26.3 µM (active) in [1] and 23.5 µM (active) in [5]. Moreover, the compound was called inactive in [2] and in [3]. For the same compound, the fold change was 0.937 (inactive) in [10] (setting [14]) and 0.832 in [10] (setting [15]). Besides, the cell count in assay [10] (setting [16]) came to 7690; in [10] (setting [17]), 8210. Besides, the values for the z-score in assay [11] (setting [18]) and in assay [11] (setting [19]) were 0.177 (inactive) and -0.0881, respectively.
As to `CC1(C)S[C@H]2[C@H](NC(=O)[C@@H](N)c3ccc(O)cc3)C(=O)N2[C@H]1C(=O)O`, the compound was called inactive in assay [1], in [8], in assay [4], in [5] and in assay [9]. Moreover, the AC50 in assay [2] is 23.5 µM (active); in assay [3], 1.32 µM (active).
Take `CCn1c(-c2nonc2N)nc2cncc(CNC3CCNCC3)c21`: the outcome in [1], in assay [2], in assay [3], in assay [4], in assay [5] and in assay [9] was inactive.
For `Cc1ccc(C(C)(O)c2nc3ccccc3s2)c(C)c1` (stereo not given), the call in [1], in assay [2], in assay [3], in [7], in [4] and in assay [5] was inactive. Also, the compound was called inactive in assay [9].
Regarding `Cn1cnc2c(F)c(Nc3ccc(Br)cc3F)c(C(=O)NOCCO)cc21`, the AC50 in assay [1] is 3.72 µM (active); in assay [2], 4.18 µM (active); in [3], 6.62 µM (active); in assay [8], 5.25 µM (active); in [5], 0.833 µM (active). Besides, the result in assay [4] was inactive. Moreover, the fold change was 0.958 (inactive) in [10] (setting [14]) and 0.664 in [10] (setting [15]). In addition, the values for the cell count in assay [10] (setting [16]) and in assay [10] (setting [17]) were 4350 and 4540, respectively. Moreover, the values for the z-score in assay [11] (setting [18]) and in [11] (setting [19]) were 0.0149 (inactive) and -0.207, respectively.
Regarding `O=C(O)CCC1CCC(c2cc(F)ccc2F)(S(=O)(=O)c2ccc(Cl)cc2)CC1` (stereo not given), the compound was called inactive in [1], in [7] and in assay [5]. Further, the AC50 in [2] is 18.7 µM (active); in [3] it was 16.6 µM (active); in assay [4] it was 6.62 µM (active). Moreover, the fold change was 0.867 (inactive) in assay [10] (setting [14]) and 0.588 in [10] (setting [15]). In addition, the figures for the cell count in assay [10] (setting [16]), in assay [10] (setting [17]) and in assay [12] were 8810, 10200 and 7050, respectively. The compound further came in with an SSMD in assay [12] of 1.51. Also, the plate-normalised HSF1 focus index in [12] was 1.09 (inactive). Also, the figures for the z-score in assay [11] (setting [18]) and in assay [11] (setting [19]) were -0.308 (inactive) and 0.781, respectively. The viability in [13] (at 0.000305 µM, OCI-C5x cells, with rucaparib 10 µM, 100% = cells with rucaparib alone) is 114% (inactive); in assay [13] (at 0.000305 µM, OCI-C5x cells, without rucaparib) it was 121% (inactive); in assay [13] (at 0.000305 µM, OCI-P5x cells, with rucaparib 20 µM, 100% = cells with rucaparib alone), 110% (inactive); in assay [13] (at 0.000305 µM, OCI-P5x cells, without rucaparib) it was 108% (inactive); in assay [13] (at 0.00122 µM, OCI-C5x cells, with rucaparib 10 µM, 100% = cells with rucaparib alone), 123% (inactive); in assay [13] (at 0.00122 µM, OCI-C5x cells, without rucaparib) it was 121% (inactive). In addition, the viability is 113% (inactive) in assay [13] (at 0.00122 µM, OCI-P5x cells, with rucaparib 20 µM, 100% = cells with rucaparib alone); 102% (inactive) in assay [13] (at 0.00122 µM, OCI-P5x cells, without rucaparib); 110% (inactive) in [13] (at 0.00488 µM, OCI-C5x cells, with rucaparib 10 µM, 100% = cells with rucaparib alone); 120% (inactive) in [13] (at 0.00488 µM, OCI-C5x cells, without rucaparib); 107% (inactive) in assay [13] (at 0.00488 µM, OCI-P5x cells, with rucaparib 20 µM, 100% = cells with rucaparib alone); 105% (inactive) in assay [13] (at 0.00488 µM, OCI-P5x cells, without rucaparib). Also, the viability in assay [13] (at 0.0195 µM, OCI-C5x cells, with rucaparib 10 µM, 100% = cells with rucaparib alone) is 115% (inactive); in assay [13] (at 0.0195 µM, OCI-C5x cells, without rucaparib), 104% (inactive); in assay [13] (at 0.0195 µM, OCI-P5x cells, with rucaparib 20 µM, 100% = cells with rucaparib alone), 104% (inactive); in assay [13] (at 0.0195 µM, OCI-P5x cells, without rucaparib), 104% (inactive); in [13] (at 0.0781 µM, OCI-C5x cells, with rucaparib 10 µM, 100% = cells with rucaparib alone), 108% (inactive); in assay [13] (at 0.0781 µM, OCI-C5x cells, without rucaparib), 112% (inactive). Besides, the viability in assay [13] (at 0.0781 µM, OCI-P5x cells, with rucaparib 20 µM, 100% = cells with rucaparib alone) was 102% (inactive); in assay [13] (at 0.0781 µM, OCI-P5x cells, without rucaparib) it was 93.6% (active); in assay [13] (at 0.313 µM, OCI-C5x cells, with rucaparib 10 µM, 100% = cells with rucaparib alone), 113% (inactive); in assay [13] (at 0.313 µM, OCI-C5x cells, without rucaparib), 113% (inactive); in assay [13] (at 0.313 µM, OCI-P5x cells, with rucaparib 20 µM, 100% = cells with rucaparib alone), 99.9% (active); in assay [13] (at 0.313 µM, OCI-P5x cells, without rucaparib), 89.3% (active). The viability in assay [13] (at 1.25 µM, OCI-C5x cells, with rucaparib 10 µM, 100% = cells with rucaparib alone) was 113% (inactive); in assay [13] (at 1.25 µM, OCI-C5x cells, without rucaparib), 109% (inactive); in assay [13] (at 1.25 µM, OCI-P5x cells, with rucaparib 20 µM, 100% = cells with rucaparib alone), 94.5% (active); in [13] (at 1.25 µM, OCI-P5x cells, without rucaparib) it was 87.7% (active); in assay [13] (at 5 µM, OCI-C5x cells, with rucaparib 10 µM, 100% = cells with rucaparib alone), 114% (inactive); in assay [13] (at 5 µM, OCI-C5x cells, without rucaparib), 107% (inactive). Moreover, the viability is 84.8% (active) in assay [13] (at 5 µM, OCI-P5x cells, with rucaparib 20 µM, 100% = cells with rucaparib alone) and 76.9% (active) in assay [13] (at 5 µM, OCI-P5x cells, without rucaparib).
